# Experimental data from ChEMBL document CHEMBL3988442, “University of Dundee, Small-Polar-MMV Screening Library” (2021).
# Hit rate of the full screen: of about 48,000 compounds, about 13,000 (27%) showed an effect of 50% or more. The list shows a part of the results.
# Tested on: Wolbachia pipientis
# Experiment: Anti-Wolbachia Cell-Based Screen
# Type: functional
# Set-up: scale not given: in the data most compounds retested in dose-response had high values
# Conditions: 5 µM
row,Compound,Percent Effect [%]
1,O=C(c1cccc2c1OCO2)N1CCCC(n2cccn2)C1 (centres undefined),2.187
2,O=C(O)C(F)(F)F.O=C([C@@H]1CC[C@@H]2[C@@H](CCN2Cc2ccoc2)O1)N1CCCC1,8.52
3,CCc1cc(C)nc(N2CCN(C(C)c3nc(C)no3)CC2)n1 (centres undefined),7.355
4,Cn1cc(CN2CC(C(=O)Nc3ccccc3)C3(CCOCC3)C2)cn1.O=C(O)C(F)(F)F (centres undefined),0.729
5,CN(Cc1ccsc1)C(=O)CN1CCCC(Cn2cncn2)C1 (centres undefined),109.8
6,Cc1nnc2n1CCN(C(=O)c1cc(Cl)c(Cl)n1C)C2,-5.044
7,COC(=O)C1(C)CCN(C(=O)NCCc2c(C)[nH]c3ccccc23)C1 (centres undefined),-5.132
8,CCS(=O)(=O)CC(=O)Nc1cc(-c2cccc(F)c2F)n[nH]1,100.6
9,CN1CC(C(=O)N(C)Cc2cc(-c3cccnc3)no2)NC1=O (centres undefined),-3.484
10,CCn1cnnc1C1CCN(C(=O)c2ccc3c(c2)nnn3C)CC1,122.3
11,Cc1cc2c(=O)n3c(nc2s1)CCN(Cc1ccncc1)CC3,-12.53
12,O=C(NC1CC1)N1CCc2ccc(=O)n(Cc3cccnc3)c2CC1.O=C(O)C(F)(F)F,-14.38
13,Cc1ccc(NC2CCCN(Cc3ccc(Cl)cc3)C2)nn1 (centres undefined),105.3
14,CCCS(=O)(=O)N1Cc2ccnn2CC(c2nc(C)no2)C1.O=C(O)C(F)(F)F (centres undefined),-10.4
15,COCCNC(=O)[C@H]1C[C@@H]2CCN(CCc3ccccc3)C[C@H]2O1.O=C(O)C(F)(F)F,28.03
16,Cc1ccccc1OCCCC(=O)N(C)CCC#N,8.227
17,O=C(c1ccn[nH]1)N1CCCC(n2cncn2)C1 (centres undefined),8.656
18,CCC(=O)Nc1cccc(OCC(=O)N2CC=CC2C(C)C)c1 (centres undefined),89.02
19,Cc1ccc2nc(C(=O)N3C[C@@H](C(=O)O)[C@H](c4cccnc4)C3)cn2c1,96.84
20,CC(C(=O)NCc1cccs1)N1CCN(Cc2nccn2C)CC1 (centres undefined),4.204
21,COc1ccnc(NC2CCN(CC(=O)Nc3ccccc3)CC2)n1,-1.982
22,O=C(O)C(F)(F)F.O=C1CO[C@@H]2CN(CC3CCOC3)C[C@H]2N1Cc1cccc(F)c1 (some centres undefined),18.32
23,CC1(c2ccccc2)CCCN(Cc2cncn2C2CC2)C1 (centres undefined),-17.5
24,Cc1cc(C)n(C2CN(CC(=O)NCC(C)(C)N3CCOCC3)C2)n1,4.363
25,COC(=O)C(C)N(Cc1cc(=O)n(C)c(=O)n1C)C1CC1 (centres undefined),5.049
26,CC(C)Cc1cc(NC(=O)N2CCC(Oc3cccnc3)C2)n(C)n1 (centres undefined),-4.031
27,COc1ncccc1CN1C[C@H](C(=O)N2CCCO2)[C@@H]2CCO[C@@H]2C1,0.1445

row,Compound,Percent Effect [%]
1,CCc1ccc(CN2CCC3(CC2)CNC(=O)CO3)o1.O=C(O)C(F)(F)F,-11.34
2,COc1ccc(C)cc1CC(=O)NS(=O)(=O)c1ccc(C(N)=O)cc1,115.9
3,Brc1ccc2[nH]c3c(c2c1)CCCC3c1nn[nH]n1 (centres undefined),153.1
4,CCOc1ccc(N2CCCN=C2NC(=O)c2cccc(Cl)c2)cc1,-0.7192
5,CS(=O)(=O)N1CCC[C@H]1c1ncnn1-c1ccc2c(c1)OCO2,23.33
6,O=C(Nc1cccn(Cc2ccccc2)c1=O)c1ccncc1F,-8.682
7,CN1CCN([C@@H]2CCN(C3CCOC3)[C@H]2Cc2cnn(C)c2)CC1.O=C(O)C(F)(F)F.O=C(O)C(F)(F)F.O=C(O)C(F)(F)F (some centres undefined),-5.901
8,CN(C)C(=O)COCc1cncc2c1CCN(Cc1cnn(C)c1)C2.O=C(O)C(F)(F)F.O=C(O)C(F)(F)F,-8.97
9,O=C(NCc1cccnc1)N1CCn2c(Cn3cccn3)cnc2C1,2.46
10,Cc1nc(N2CCCC2)nc2c1CCN(C(=O)c1ccoc1C)CC2,99.57
11,O=C(Cn1c(=O)oc2ccccc21)N1Cc2cnn(CCO)c2C1,-5.203
12,CN(c1ncnc2sccc12)C1CCCN(c2cccnn2)C1 (centres undefined),17
13,Cc1ccccc1C(=O)NC[C@@H]1CCN(C(=O)c2cccn2C)C[C@H]1O,2.167
14,Fc1cccc(CN2CCN(Cc3cscn3)CC2)c1,-6.647
15,CN(C)S(=O)(=O)N1CCC2(CCCN(Cc3ccc(F)cc3)C2=O)C1 (centres undefined),-3.561
16,CCc1noc(CN2CCCC(Cn3nc(C)nc3C)C2)n1 (centres undefined),134.9
17,COCCNC(=O)C1CN(Cc2cccnc2)Cc2ccnn2C1.O=C(O)C(F)(F)F.O=C(O)C(F)(F)F.O=C(O)C(F)(F)F (centres undefined),1.319
18,CNc1nc(C2CCCN2)nc2c1CCN(S(=O)(=O)C1CCCCC1)C2.Cl (centres undefined),89.64
19,Cc1nccn1CCC(=O)N1CCCN(CCCc2ccccc2)CC1,9.498
20,CCc1nccn1C1CCCN(C(=O)c2cc3nc(C)ccc3o2)C1 (centres undefined),-10.67
21,Cc1c(NC(=O)c2noc3c2CCCC3)cnn1C,77.55
22,CN1CCN(Cc2ccccc2Oc2nccc3occc23)CC1,2.64
23,CC(C)N1[C@H](CN2CCCC2)C[C@@H]2CN(Cc3cnn(C)c3)CC[C@@H]21,1.544
24,CC(C)NC(=O)CS(=O)(=O)c1cc2c(cc1Cl)OCCO2,-3.378
25,COc1cccc(S(=O)(=O)NC(=O)COc2c(C)cccc2C)c1,-5.351
26,Nc1ccc(C(=O)N2C[C@@H]3CC[C@H](C2)N(Cc2ccccc2)C3)cn1,108.6
27,COCC1CN(C(=O)Nc2cc(C(F)(F)F)ccc2F)CCO1 (centres undefined),-13.47
